Only some compounds are listed: those with a hit (about 3.7% of all), similar ones and a draw of the others.
FEN1 inhibitor: blocks human flap endonuclease 1; P39748; Potency, µM (top dose mostly 114 µM), without a hit: top-dose activity change, negative = inhibition, usual class: inhibitors; 390,000 tested, 0.35% active; Recombinant FEN1 flap cleavage, fluorescence, 15 min; also: potency is read from the fitted curve at half-maximal effect; % is scaled to controls: 0 for no effect and ±100 for the full control effect; nearly all actives have a fitted effect of over 65% in size
Target sequence (P39748 whole entry, looked up): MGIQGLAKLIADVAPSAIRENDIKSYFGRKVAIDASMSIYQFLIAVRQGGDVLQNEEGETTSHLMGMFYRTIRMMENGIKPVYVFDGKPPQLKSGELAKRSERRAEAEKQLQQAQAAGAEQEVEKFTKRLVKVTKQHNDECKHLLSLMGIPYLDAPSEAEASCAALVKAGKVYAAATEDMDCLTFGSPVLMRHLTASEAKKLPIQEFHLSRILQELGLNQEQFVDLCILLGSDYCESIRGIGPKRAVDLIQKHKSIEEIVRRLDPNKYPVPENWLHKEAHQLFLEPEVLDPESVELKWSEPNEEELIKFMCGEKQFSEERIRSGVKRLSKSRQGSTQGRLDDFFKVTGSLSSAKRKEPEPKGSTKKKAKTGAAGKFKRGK
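Enzyme 10 nM, 15 min RT preincubation with compound; start with substrate 50 nM final; reads at 0 and 15 min; qHTS titration, four-parameter Hill fit.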
WRN helicase inh: blocks human WRN helicase; Q14191; 360,000 tested, 0.46% active; Potency, µM (titrated, usually from 114 µM), for the others: at the highest dose activity change, negative = inhibition, usual class: inhibitors; AID 651768; WRN helicase unwinding, fluorescent forked duplex, kinetic; also: potency is read from the fitted curve at half-maximal effect; % is scaled to controls: 0 for no effect and ±100 for the full control effect; nearly all actives have a fitted effect of over 55% in size
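Primary qHTS, 1536-well format. 20 nM WRN + compound, 15 min RT; start with 100 nM forked fluorophore/quencher duplex, 2 mM ATP (final); kinetic read ex 525/em 598 nm.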
PLK1 PBD block: blocks phosphopeptide binding to human PLK1 polo-box domain. P53350. Plk1 PBD binding of FITC phosphopeptide, fluorescence polarization. Potency, µM, inactives show max response, negative = inhibition, actives largely listed as inhibitors. 360,000 tested, 2.8% active. AID 720504; also: potency is read from the fitted curve at half-maximal effect; series mostly up to about 57 µM; % is scaled to controls: 0 for no effect and ±100 for the full control effect; nearly all actives have a fitted effect of over 65% in size
VDR inh: inhibitors of human vitamin D receptor; P11473; VDR-SRC2-3 peptide fluorescence polarization, 2 h; Potency, µM, for the others: max response, negative = inhibition, most hits filed as inhibitors; 400,000 tested, 0.93% active; also: potency is read from the fitted curve at half-maximal effect; % is scaled to controls: 0 for no effect and ±100 for the full control effect
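After 23 nl compound addition and a short centrifugation, plates sat for 2 hours at ambient temperature; polarization of fluorescence then indicated loss of VDR binding to peptide SRC2-3.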
PI5P4Ka inh: inhibitors of human PI5P4K alpha. max response, %. 330,000 tested, 1.2% active. P48426. PI5P4Kalpha enzyme, ADP-Glo luminescence, 60 min; stronger effect = lower value; active = max response of -50% or lower; inconclusive = between -30% and -50%; inactive = -30% or higher; also: value at the top dose of about 77 µM; % is scaled to controls: 0 for no effect and ±100 for the full control effect
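qHTS, 1536-well: enzyme/substrate mix, compound by pin tool, 5 microM ATP final; RT 60 min; ADP-Glo reagents 1 (45 min) then 2 (30 min); luminescence.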
TCR act: T cell receptor activation; primary human leukocytes, anti-CD3, IL-2 HTRF, 48 h; Potency, µM (series often up to 9.22 µM), for inactives: at the highest dose activation of IL-2 secretion, usual class: activators; 330,000 tested, under 10 active; also: % of control where 0% means no effect
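HTRF read-out of IL-2 secretion: europium cryptate donor excited at 320nm, d2 acceptor emission at 665nm. Cells were primary human leukocytes incubated 48 hr with compounds and a-CD3 beads, supplying TCR signal only.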
* marks the source's active call; other numbers are inactive results; ? = inconclusive; . = not tested or not shown; [ ] = another dose, or the depositor's remark. Unless noted, calls follow the shape of the dose curve; as a rule, active = well fitted curve in the direction sought with a large enough effect; inconclusive = small, poorly fitted or top-dose-only effect, or another doubt; inactive = no such curve, though single readings can be large; an effect the other way counts as inactive or inconclusive.

SMILES	FEN1 inhibitor	WRN helicase inh	PLK1 PBD block	VDR inh	PI5P4Ka inh	TCR act
CN(C)CCCn1c2c3ccccc3ccc2c2oc(=O)c3ccccc3c21	3.2µM*	-5%[11.6 µM]	-18%	12%	0	2%
COC(=O)C1=C(C)N(C)C(=O)NC1c1ccc(O)c(OC)c1 (centres undefined)	0%	1%	4%	-10%	-1	0%[46.1 µM]
CCCn1cc(SCC(=O)NCC2CCCO2)c2ccccc21 (centres undefined)	12%	-3%	-15%	3%	4	2%
COc1ccc(C(=O)Nc2nnc(S(=O)(=O)N3CCN(c4ccc(C)cc4)CC3)s2)cc1	2%	.	.	1%	.	.
CC(=O)C1=C(O)C(=O)N(c2ccc(S(N)(=O)=O)cc2)C1c1cccc([N+](=O)[O-])c1 (centres undefined)	-8%	9%	27µM*	-15%	-11	1%
N=C(N)SCc1cccc2c(=O)cc(-c3ccccc3)oc12	50µM*	.	.	.	.	.
O=C(CCC(=O)Nc1ccc(F)cc1)N/N=C/c1ccc(O)cc1O	12%	-17%	-16%	17%	-4	3%
CCn1c(=O)c(=O)[nH]c2cc(C(=O)NCC3CCCCC3)ccc21	-5%	-26%	2%	-19%	-3	3%[46.1 µM]
Cc1cc(N2C(=O)C=CC2=O)c([N+](=O)[O-])cc1C	?	-10%	6µM*	32µM*	-56*	0%[46.1 µM]
Oc1c(Br)cc(Br)c(/C=N/n2c(-c3ccccc3)n[nH]c2=S)c1Br	?	?	12µM*	?	-86*	3%
CC(=O)Nc1ccc(C(=O)CCl)cc1	-5%	-13%	5.3µM*	-27%	2	12%
COc1cc(NC(=O)Cc2ccccc2)c(C(=O)O)cc1OC	3%	2%	?	?	-9	0%
Cc1oc(C)c2c(=O)ccc3c(c12)OC(N)=C(C#N)C3c1ccccc1Cl (centres undefined)	-16%	-33%	?	-17%	?	8%
COc1cccc(CNC(=O)Cn2cc3c(n2)-c2c(oc(C(=O)N4CCOCC4)c2C)CC3)c1	5%	.	.	5%	.	.
CCOC(=O)c1ccc(O)cc1	.	.	.	0%	.	.
COc1cc(NC(=O)c2cccc(Cl)c2)c(OC)cc1NC(=O)CN1CCCCC1	-12%	-7%	30µM*	-25%	0	-6%
Cc1ccc(NC(=S)NNC(=S)NCc2ccccc2)cc1	-3%	-7%	30µM*	50µM*	?	0%
CCOc1ccc(NC(=O)c2sc3nc(N4CCOCC4)c4c(c3c2N)CCCC4)cc1	19%	-3%[57.1 µM]	30µM*	-27%	-8	-8%
CCC(=O)N1CCc2cc(CNS(=O)(=O)c3ccc(C(C)C)cc3)ccc21	9%	.	.	-17%	.	.
Cc1nc(NC(C)c2ccccc2)sc1C(=O)Nc1ccccc1 (centres undefined)	-2%	-4%	24µM*	-16%	-4	-9%
CCOC(=O)C(Cc1ccc(O)cc1)NC(=O)c1cc2c(cn1)[nH]c1ccccc12 (centres undefined)	.	-1%	-14%	.	-3	.
CCc1nnc(NC(=O)c2ccccc2NC(=O)C2CCN(C(=O)c3ccco3)CC2)s1	-18%	.	.	-19%	.	.
CCN(Cc1ccccc1)c1ccc(/C=C/c2nccc3ccccc23)cc1	-3%	.	.	.	.	.
Cn1c(/C(C#N)=C(\O)c2ccc([N+](=O)[O-])cc2)nc2ccccc21	-2%	-6%	24µM*	?	?	2%
COc1ccc2cnnc(SCC(=O)Nc3ccc(C(=O)O)cc3)c2c1OC	-17%	-26%	-8%	3%	-66*	-6%[46.1 µM]
CC(=O)Nc1ccc2sn(-c3ccccc3)c(=O)c2c1	.	2%	3.4µM*	.	-82*	.
COc1ccc(NS(=O)(=O)c2ccc3c(c2)n(C)c(=O)c(=O)n3C)cc1Cl	-5%	.	.	11%	.	.

Assay outcomes deposited in PubChem BioAssay by National Center for Advancing Translational Sciences (NCATS).
